ASM inhibitor: human S-ASM enzyme inhibition; AID 504937; Potency, µM (highest dose often 57.5 µM), without a hit: at the highest dose activity change, negative = inhibition, most hits filed as inhibitors; placental ASM, HMU-PC fluorogenic substrate, 60 min; P17405; 340,000 tested, 0.006% active; also: potency is read from the fitted curve at half-maximal effect
Target sequence (P17405 47-631 limits assumed): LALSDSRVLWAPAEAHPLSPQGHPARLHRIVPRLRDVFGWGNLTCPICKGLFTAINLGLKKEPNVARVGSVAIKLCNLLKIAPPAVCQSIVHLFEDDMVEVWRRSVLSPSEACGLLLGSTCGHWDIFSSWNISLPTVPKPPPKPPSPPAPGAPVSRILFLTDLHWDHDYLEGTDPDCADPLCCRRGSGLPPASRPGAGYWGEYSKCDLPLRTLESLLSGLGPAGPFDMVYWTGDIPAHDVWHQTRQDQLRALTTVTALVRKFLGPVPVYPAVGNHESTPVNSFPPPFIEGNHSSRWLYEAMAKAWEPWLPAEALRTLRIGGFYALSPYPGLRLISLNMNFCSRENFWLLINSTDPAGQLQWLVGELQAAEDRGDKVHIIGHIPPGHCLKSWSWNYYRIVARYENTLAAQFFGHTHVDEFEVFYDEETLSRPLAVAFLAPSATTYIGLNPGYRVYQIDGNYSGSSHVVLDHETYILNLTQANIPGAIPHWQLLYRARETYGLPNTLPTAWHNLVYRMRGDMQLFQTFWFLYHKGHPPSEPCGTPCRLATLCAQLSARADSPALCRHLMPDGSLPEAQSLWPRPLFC
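Fluorescence read-out (Ex 386 nm, Em 447 nm) after stopping the reaction at pH 10. Enzyme: ASM from human placenta; substrate HMU-PC0, 9 uM final; 60 min, 37 °C. Compound preincubation 10 min, ambient temperature.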
SW480 rereplic: inducers of DNA re-replication in SW480 colon cancer cells; 340,000 tested, 1.8% active; AID 624297; SW480 DNA re-replication, Hoechst DNA content imaging, 48 h; Potency, µM (top dose mostly 46.1 µM), for the others: at the top dose re-replication activation, usual class: activators; also: potency is read from the fitted curve at half-maximal effect; % of control where 0% means no effect; nearly all actives have a fitted effect of over 55% in size
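Treated cells incubate 48 hr (37 C, 5% CO2), are stained 40 min with Hoechst, and nuclear fluorescence is enumerated; a rise in nuclei with high DNA signal marks re-replication.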
MCF10A rereplic: inducers of DNA re-replication in MCF 10A breast cells | MCF 10A DNA re-replication, Hoechst nuclear intensity, 48 h | Potency, µM (highest dose often 46.1 µM), for the others: top-dose activity, positive = re-replication, most hits filed as activators | 350,000 tested, 2.9% active; also: potency is read from the fitted curve at half-maximal effect; % of control where 0% means no effect; nearly all actives have a fitted effect of over 50% in size
KB-V1 MDR tox: kills drug-selected multidrug resistant KB-V1 cells; KB-V1 MDR cells viability, CellTiter-Glo, 72 h; Potency, µM (doses to about 46.1 µM), most hits filed as cytotoxic; 400,000 tested, 3.4% active; AID 1347076; also: potency is read from the fitted curve at half-maximal effect; % is scaled to controls: 0 for no effect and ±100 for the full control effect; nearly all actives have a fitted effect of over 60% in size
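Drug-selected KB-V1 cells, grown in DMEM lacking phenol red with 10% FBS, receive compound titrations; after three days at 37 degrees C, surviving cell ATP is quantified by CellTiter-Glo luminescence and responses normalized and curve-fitted.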
KB-3-1 cytotox: KB-3-1 parental cell cytotoxicity | KB-3-1 viability, CellTiter-Glo ATP luminescence, 72 h | Potency, µM (doses to about 46.1 µM), most hits filed as cytotoxic | 400,000 tested, 1.4% active | AID 1347075; also: potency is read from the fitted curve at half-maximal effect; % is scaled to controls: 0 for no effect and ±100 for the full control effect; nearly all actives have a fitted effect of over 60% in size
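Here the drug-naive KB-3-1 line serves as comparator for MDR sub-line selectivity; cells received compound titrations, 72 h at 37 °C, then CellTiter-Glo readout.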
Giardia killer: kills Giardia lamblia; Giardia lamblia trophozoite viability; activity change, % at 7.66 µM, hits read low; 340,000 tested, 0.15% active; in the data active = activity change below about -80%; inconclusive = between about -30% and that limit;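 also: parasites exposed to compound for two days anaerobically before the ATP read; % is scaled to controls: 0 for no effect and ±100 for the full control effect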
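Anaerobic 48 hrs incubation at 37 deg C of 100 trophozoites/well with test compounds; ATPLite 1-Step luminescence, 15-30 min RT, reports cellular ATP as viability.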
Starred values were filed as active, the others as inactive; i = inactive; u = inconclusive; x = not tested or not shown; ! = not confirmed by another sample; [ ] = remark or other dose. The list is not random: actives were taken first. Their share in the collection is about 6.9%. Unless noted, calls follow the shape of the dose curve; as a rule, active = well fitted curve in the direction sought with a large enough effect; inconclusive = small, poorly fitted or top-dose-only effect, or another doubt; inactive = no such curve, though single readings can be large; an effect the other way counts as inactive or inconclusive.

SMILES | ASM inhibitor | SW480 rereplic | MCF10A rereplic | KB-V1 MDR tox | KB-3-1 cytotox | Giardia killer
COc1ccc(S(=O)(=O)c2c(O)c(C)cc(NS(=O)(=O)c3ccc(Cl)cc3)c2C(C)C)cc1 | x | x | x | i | i | x
COc1cc(N2C(=O)C=CC2=O)ccc1N1C(=O)C=CC1=O | -2% | 13µM* | 6.5µM* | u | 18µM* | 11
Cc1ccnn1CCSCC(=O)O | 1% | 0% | 21µM* | i | i | 6
CCCSc1nnc(NC(=O)Cc2coc3cc(C)ccc23)s1 | x | x | x | i | i | x
Cc1ccc(NC(=O)CN2CCN(C(=O)C3CC3)CC2)c(F)c1 | x | x | x | i | i | x
O=C(Nc1nc2ccc(SC(F)F)cc2s1)c1ccc(NS(=O)(=O)c2ccc(F)c(F)c2)cc1 | x | -3% | 18µM* | u | i | -8
CCc1ccc(NC(=O)CSc2nc3ccccc3c(=O)n2CCCC(=O)N2CCCC2)cc1 | -8% | u | u | 2.9µM* | u | -5
CC(=O)Oc1cc(C(F)(F)F)ccc1C(=O)O | x | -1%[20.6 µM] | -1%[20.6 µM] | x | x | x
C=C[C@@H]1c2cc(C)ccc2N(S(=O)(=O)c2ccc(C)cc2)[C@H](c2ccc(C(C)(F)F)cc2)C1(C#N)C#N | x | x | x | i | i | x
CCNc1nc(NC(C)C)nc(N(C#N)C(C)C(=O)N(CC)CC)n1 (configuration not stated) | 0% | -13% | 3% | i | i | 10
CCOc1ccc(S(=O)(=O)Nc2cc(OC)ccc2OC)cc1 | 5% | 0.41µM* | u | 0.41µM* | 0.1µM* | 1
COc1ccc(S(=O)(=O)N(C)c2nc3ccccc3n3c(CC(C)C)nnc23)cc1 | -2% | 14% | 12µM* | u | i | 7
COc1ccc(NC(=O)CSc2nc3[nH]ncc3c(=O)[nH]2)c(OC)c1 | 7% | 3% | 5% | u | i | -1
O=C(Nc1ccc(Cl)cc1)Nc1ccccc1NS(=O)(=O)c1cccs1 | -19% | -2% | 18µM* | i | i | 3
CN(N=O)C(=O)N[C@H]1[C@@H](O)[C@H](O)[C@H](CO)O[C@@H]1O | x | -1%[20.6 µM] | -1%[20.6 µM] | x | x | x
Cc1ccccc1OCCN1C(=O)NC2(CCc3ccccc32)C1=O (configuration not stated) | 0% | 1% | -1% | 23µM* | i | 6
O=C(Cc1ccc(NC(=O)N2CCCCc3ccccc32)cc1)NCc1cccc(Br)c1 | x | x | x | i | i | x
Cn1cnc([N+](=O)[O-])c1S(=O)(=O)Oc1ccc(Cl)cc1 | 7% | 5.8µM* | 6.5µM* | u | u | 0
Nc1nc(Nc2cccc(Cl)c2)sc1C(=O)c1ccc(F)cc1 | x | x | x | i | i | x
COc1ccc(NC(=O)CSC2=Nc3ccccc3C3=NC(CCC(=O)NCc4cccs4)C(=O)N23)cc1 (configuration not stated) | x | x | x | i | i | x
O=C(Cc1n[nH]c(=O)c2ccccc12)OCC(=O)c1ccc(F)cc1 | -2% | 0% | 4% | i | i | -10
COc1cccc(-n2c(SCC(=O)Nc3cc(C)ccc3C)nc3c(oc4ccccc43)c2=O)c1 | x | x | x | i | i | x
CCc1ccc(N2C(=O)C(Cl)=C(Nc3ccc(C(=O)N4CCCC4)cc3)C2=O)cc1 | -12% | u | 10µM* | i | i | -20
CNc1ccc(/C=C2\C=Cc3ccccc32)cc1I | x | x | x | u | i | x
Cc1ccc(NC(=O)Cn2c(=O)c(C(F)(F)F)nc3ccccc32)cc1C | x | x | x | i | i | x
SMILES | ASM inhibitor | SW480 rereplic | MCF10A rereplic | KB-V1 MDR tox | KB-3-1 cytotox | Giardia killer
Cc1cc(=O)n2[nH]cc(-c3ccccc3)c2n1 | -1% | -61% | 6% | i | i | -5
CCCCC[C@H]1CN(CCc2ccccc2)C(=O)[C@@H]1CC(=O)NCc1ccc(OC)cc1 | -8% | 5%[9.22 µM] | 23% | 18µM*! | u | 7
Cc1cc(/C=C2\Sc3ccccc3N2C)cc(C)[n+]1CC1CCCO1 (configuration not stated) | -10% | 9.2µM* | u | i | 0.65µM* | -10
Cc1ccc(NC(=O)C2CCN(C(=O)c3ccc(F)cc3)CC2)nc1 | 1% | -38% | 1% | i | i | -16
COc1ccc(Cl)cc1NS(=O)(=O)c1ccc(S(=O)(=O)N2CCCC2)cc1 | -2% | 8% | -10% | i | i | -4
COc1ccc(NC(=O)c2c(NCc3cccc(OC)c3)sc3c2CCC3)cc1 | x | x | x | i | i | x
CC(=O)c1ccc(N2CCN(C(=O)c3cc(-c4ccncc4)nc4ccc(Cl)cc34)CC2)cc1 | -6% | -4% | 1% | 9.2µM* | i | 2
OC[C@@H]1[C@@H](c2ccccc2)C(c2ccc(F)cc2)=NN1c1ccccc1 | i | 21µM* | u | i | u | 13
CC(Oc1ccc(C#N)cc1)C(=O)N1CC=C(c2ccccc2)CC1 (configuration not stated) | -3% | u | 16µM* | 13µM* | 16µM* | 6
Cc1ccc(CCNC(=O)c2c[nH]c3ccc(S(=O)(=O)Nc4cccc(C(F)(F)F)c4)cc3c2=O)cc1 | x | x | x | i | 13µM* | x
COCc1cc([C@@H]2C[C@H]3CN(c4ccccc4)C(=O)[C@]34CCCN24)ccc1OC | -1% | 1% | -10% | i | i | -16
CCOC(=O)c1ccc(Nc2nc(N)c3cc(OC)c(OC)cc3n2)cc1 | 5% | u | 21µM* | i | i | u
CCOC(=O)/C=C1\SCC(=O)N1CC(=O)Nc1ccc2c(c1)CCC2 | -3% | u | 9.2µM* | u | i | 17
Clc1ccc(CNc2nc(CN3CCOCC3)nc3scc(-c4ccccc4)c23)cc1 | -8% | -11% | 13µM* | 21µM* | u | 11
COc1ccccc1[C@@H]1C(c2cccc(Cl)c2)=NN(c2ccccc2)[C@H]1C(=O)N1CCOC1=O | i | 2.6µM* | u | i | u | -6

Compound activity deposited in PubChem BioAssay by National Center for Advancing Translational Sciences (NCATS).
